Where “and” joins values, the source holds several entries; their conditions need not be identical. Equal values may be shown once. Out of some 5,500 compounds screened, about 2,000 (36%) were called active. Another 18% or so got no clear call; they are omitted. The list shows a part of the results. Unmarked numbers belong to inactive results. Rule as the data show it: active = normalized growth mostly below about 0.91 (no sharp cut-off); inconclusive = no clear call, values can overlap the other calls; inactive = mostly above about 0.92.
Test: chemical genetic growth profiling, strain panel (AID 1159580);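 also: tested at 20 µM; growth read once vehicle control cultures reached saturation at 30 °C; 1 = growth at the plate median or of vehicle wells; lower values mean less growth of the strain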
Conditions: S. cerevisiae deletion strains, growth OD

Compound: CC1[C@H](C)OC(=O)CC(O)CC(O)CC(O)CCC(O)C(O)C[C@]2(O)CC(O)C(C(=O)O)C(CC(OC3O[C@H](C)[C@@H](O)[C@H](N)[C@@H]3O)/C=C/C=C/C=C/C=C/CC/C=C/C=C/[C@H](C)[C@H]1O)O2 (stereo partly specified)
- normalized growth (locus YAL013W, strain DEP1, stronger effect = lower value): 0.0554 (active)
- normalized growth (locus YAL021C, strain ccr4, stronger effect = lower value): 0.186 (active)
- normalized growth (locus YAL026C, strain drs2, stronger effect = lower value): 0.0661 (active)
- normalized growth (locus YAL030W, strain snc1, stronger effect = lower value): 0.824 (active)
- normalized growth (locus YBL061C, strain skt5, stronger effect = lower value): 0.931
- normalized growth (locus YBR009C, strain hhf1, stronger effect = lower value): 0.557 (active)
- normalized growth (locus YBR021W, strain FUR4, stronger effect = lower value): 0.369 (active)
- normalized growth (locus YBR023C, strain chs3, stronger effect = lower value): 0.918
- normalized growth (locus YBR171W, strain sec66, stronger effect = lower value): 0.0858 (active)
- normalized growth (locus YBR229C, strain ROT2, stronger effect = lower value): 0.206 (active)
- normalized growth (locus YBR279W, strain paf1, stronger effect = lower value): 0.982
- normalized growth (locus YCL011C, strain gbp2, stronger effect = lower value): 0.223 (active)
- normalized growth (locus YCL016C, strain dcc1, stronger effect = lower value): 0.971
- normalized growth (locus YCL029C, strain bik1, stronger effect = lower value): 0.425 (active)
- normalized growth (locus YCL069W, strain vba3, stronger effect = lower value): 0.849 (active)
- normalized growth (locus YCR088W, strain abp1, stronger effect = lower value): 0.0729 (active)
- normalized growth (locus YDL005C, strain med2, stronger effect = lower value): 0.953
- normalized growth (locus YDL035C, strain GPR1, stronger effect = lower value): 0.0678 (active)
- normalized growth (locus YDL040C, strain nat1, stronger effect = lower value): 0.995
- normalized growth (locus YDL074C, strain BRE1, stronger effect = lower value): 0.144 (active)
- normalized growth (locus YDL101C, strain DUN1, stronger effect = lower value): 0.188 (active)
- normalized growth (locus YDL134C, strain PPH21, stronger effect = lower value): 0.592 (active)
- normalized growth (locus YDL185W, strain tfp1, stronger effect = lower value): 0.0687 (active)
- normalized growth (locus YDL192W, strain arf1, stronger effect = lower value): 0.133 (active)
- normalized growth (locus YDR001C, strain nth1, stronger effect = lower value): 0.815 (active)
- normalized growth (locus YDR069C, strain doa4, stronger effect = lower value): 0.858 (active)
- normalized growth (locus YDR101C, strain arx1, stronger effect = lower value): 0.119 (active)
- normalized growth (locus YDR137W, strain rgp1, stronger effect = lower value): 0.914
- normalized growth (locus YDR150W, strain NUM1, stronger effect = lower value): 0.0676 (active)
- normalized growth (locus YDR159W, strain sac3, stronger effect = lower value): 1.04
- normalized growth (locus YDR162C, strain NBP2, stronger effect = lower value): 0.0472 (active)
- normalized growth (locus YDR195W, strain ref2): 0.466 (active)
- normalized growth (locus YDR297W, strain sur2, stronger effect = lower value): 0.828 (active)
- normalized growth (locus YDR318W, strain mcm21, stronger effect = lower value): 0.194 (active)
- normalized growth (locus YDR334W, strain swr1, stronger effect = lower value): 0.415 (active)
- normalized growth (locus YDR335W, strain msn5, stronger effect = lower value): 0.904 (active)
- normalized growth (locus YDR388W, stronger effect = lower value): 0.0675 (active)
- normalized growth (locus YDR392W, strain spt3, stronger effect = lower value): 1.11
- normalized growth (locus YDR502C, strain sam2, stronger effect = lower value): 0.0781 (active)
- normalized growth (locus YEL003W, strain gim4, stronger effect = lower value): 0.154 (active)
- normalized growth (locus YEL037C, strain rad23, stronger effect = lower value): 0.723 (active)
- normalized growth (locus YEL061C, strain CIN8 (second series), stronger effect = lower value): 0.815 (active)
- normalized growth (locus YEL061C, strain CIN8, stronger effect = lower value): 0.0554 (active)
- normalized growth (locus YER015W, strain faa2, stronger effect = lower value): 0.822 (active)
- normalized growth (locus YER016W, strain bim1, stronger effect = lower value): 0.961
- normalized growth (locus YER110C, stronger effect = lower value): 0.188 (active)
- normalized growth (locus YER111C, strain swi4, stronger effect = lower value): 0.959
- normalized growth (locus YER155C, strain BEM2 (second series), stronger effect = lower value): 0.633 (active)
- normalized growth (locus YER155C, strain BEM2, stronger effect = lower value): 0.122 (active)
- normalized growth (locus YER167W, strain BCK2, stronger effect = lower value): 0.0855 (active)
- normalized growth (locus YFR010W, strain ubp6, stronger effect = lower value): 0.137 (active)
- normalized growth (locus YGL078C, strain dbp3, stronger effect = lower value): 0.0582 (active)
- normalized growth (locus YGL086W, strain mad1, stronger effect = lower value): 0.124 (active)
- normalized growth (locus YGL167C, strain pmr1, stronger effect = lower value): 0.996
- normalized growth (locus YGL173C, strain kem1, stronger effect = lower value): 0.799 (active)
- normalized growth (locus YGL227W, strain vid30, stronger effect = lower value): 0.061 (active)
- normalized growth (locus YGL240W, strain doc1, stronger effect = lower value): 0.537 (active)
- normalized growth (locus YGL248W, strain PDE1, stronger effect = lower value): 0.646 (active)
- normalized growth (locus YGL253W, strain hxk2, stronger effect = lower value): 0.44 (active)
- normalized growth (locus YGR078C, strain PAC10, stronger effect = lower value): 0.0638 (active)
- normalized growth (locus YGR135W, strain pre9, stronger effect = lower value): 0.0907 (active)
- normalized growth (locus YGR229C, strain SMI1, stronger effect = lower value): 0.0609 (active)
- normalized growth (locus YGR252W, strain gcn5, stronger effect = lower value): 0.385 (active)
- normalized growth (locus YHR013C, strain ard1, stronger effect = lower value): 1.35 [resistant] (active)
- normalized growth (locus YHR027C, strain rpn1, stronger effect = lower value): 0.77 (active)
- normalized growth (locus YHR030C, strain SLT2, stronger effect = lower value): 0.179 (active) and 0.0985 (active)
- normalized growth (locus YHR079C, strain IRE1 (second series), stronger effect = lower value): 0.312 (active)
- normalized growth (locus YHR079C, strain IRE1, stronger effect = lower value): 0.102 (active)
- normalized growth (locus YHR094C, strain hxt1, stronger effect = lower value): 0.302 (active)
- normalized growth (locus YHR129C, strain ARP1, stronger effect = lower value): 0.129 (active)
- normalized growth (locus YHR142W, strain chs7, stronger effect = lower value): 0.658 (active)
- normalized growth (locus YHR200W, strain rpn10, stronger effect = lower value): 0.0755 (active)
- normalized growth (locus YIL066C, strain RNR3, stronger effect = lower value): 0.51 (active)
- normalized growth (locus YIL073C, strain SPO22, stronger effect = lower value): 0.987
- normalized growth (locus YIL125W, strain kgd1, stronger effect = lower value): 0.0583 (active)
- normalized growth (locus YIR030C, strain dcg1, stronger effect = lower value): 0.182 (active)
- normalized growth (locus YJL092W, strain hpr5, stronger effect = lower value): 0.402 (active)
- normalized growth (locus YJL095W, strain BCK1 (second series), stronger effect = lower value): 0.994
- normalized growth (locus YJL095W, strain BCK1, stronger effect = lower value): 0.567 (active) and 0.099 (active)
- normalized growth (locus YJL115W, strain asf1, stronger effect = lower value): 0.887 (active)
- normalized growth (locus YJL129C, strain trk1, stronger effect = lower value): 1.2 [resistant] (active)
- normalized growth (locus YJL134W, strain LCB3, stronger effect = lower value): 0.372 (active)
- normalized growth (locus YJL154C, strain vps35, stronger effect = lower value): 0.985
- normalized growth (locus YJL164C, strain tpk1, stronger effect = lower value): 0.775 (active)
- normalized growth (locus YJL166W, strain qcr8, stronger effect = lower value): 0.789 (active)
- normalized growth (locus YJL168C, strain set2, stronger effect = lower value): 0.199 (active)
- normalized growth (locus YJL187C, strain SWE1 (second series), stronger effect = lower value): 0.168 (active)
- normalized growth (locus YJL187C, strain SWE1, stronger effect = lower value): 0.846 (active)
- normalized growth (locus YJR043C, strain POL32, stronger effect = lower value): 0.0611 (active)
- normalized growth (locus YJR066W, strain TOR1, stronger effect = lower value): 0.0213 (active)
- normalized growth (locus YJR075W, strain HOC1, stronger effect = lower value): 0.0672 (active)
